# Test results: PubChem BioAssay (NCI)
# The panel holds about 83,000 compounds, 20% with a hit somewhere; the sample as a whole holds those more often.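 Each cell line was grown in a 96-well plate and treated with one concentration of compound for 48 hours. Values below 10 were considered active.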 Values without a mark were called inactive. Activity calls are given as the source filed them.
# What was measured:
# Assay in all cases: NCI-60 one-dose screen, 48 h (100 = growth as untreated, 0 = no growth, -100 = all killed)
# HT29 colon = details: 10 µM unless noted
# SNB-75 CNS = details: 10 µM unless noted
# SNB-19 CNS = details: 10 µM unless noted
# U251 CNS = details: 10 µM unless noted
# PC-3 prostate = details: 10 µM unless noted
# SK-MEL-5 melanoma = details: 10 µM unless noted
# UACC-62 melanoma = details: 10 µM unless noted
# LOX IMVI melanoma = details: 10 µM unless noted
# SK-MEL-28 melanoma = details: 10 µM
# SK-MEL-2 melanoma = details: 10 µM unless noted
SMILES,growth (HT29 colon),growth (SNB-75 CNS),growth (SNB-19 CNS),growth (U251 CNS),growth (PC-3 prostate),growth (SK-MEL-5 melanoma),growth (UACC-62 melanoma),growth (LOX IMVI melanoma),growth (SK-MEL-28 melanoma),growth (SK-MEL-2 melanoma)
CCOc1cc2c(cc1OCC)C(c1cc(C)c(O)c(C)c1)NCC2 (stereo not given),98%,95.3%,101%,94%,82%,99.9%,91.3%,99.6%,107%,98.3%
O=c1oc2ccc(Cl)cc2c(=O)n1-c1ccc(Cl)cc1F,7.06% (active),-25.3% (active),18.4%,-4.3% (active),2.03% (active),-87% (active),-10.7% (active),3.62% (active),0.566% (active),-31% (active)
c1ccc(-c2ccc(-c3nc4ccccc4[nH]3)cc2)cc1,52.9%,55.4%,106%,90.6%,76.8%,100%,103%,84.1%,93.2%,101%
CCCCCCc1cc2cc(-c3nc4ccccc4[nH]3)c(=Nc3ccccc3C)oc2cc1O,2.75% (active),47.8%,71.7%,34%,37.6%,41.7%,54.5%,25.5%,-10.3% (active),47.2%
COc1ccc(Cn2cc(Cn3c(=O)c(-c4nc5ccccc5[nH]4)cc4ccccc43)nn2)c(OC)c1OC,4.85% (active),-74% (active),22.8%,12.7%,17%,5.92% (active),23.2%,18.9%,50.1%,28%
CC1(O)COCCCCOc2c(CN)cccc2NC(=O)c2nc(cnc2N)-c2ccc(cc2)S(=O)(=O)C(C)(C)C1 (stereo not given),1.64% (active),-60.3% (active),-55.9% (active),-74.9% (active),14%,-94.9% (active),-90.8% (active),-86.3% (active),-87.8% (active),-32.6% (active)
O=C1/C(=C/c2ccc(O)cc2)COc2ccc(O)c(O)c21,44.6%,29.6%,46.9%,9.17% (active),41.9%,44.1%,24.3%,-48.1% (active),52.7%,85.2%
COC(=O)c1cc2c(n1Cc1ccccc1)-c1oncc1CCC2,30.9%,67.2%,81.8%,68.6%,77.4%,58.6%,49.7%,67.8%,62.5%,47.7%
O=C(NC1CCN(Cc2ccccc2)CC1)c1cc2nc(-c3ccc(Cl)s3)cc(C(F)(F)F)n2n1,-84.3% (active),35.6%,101%,-86.9% (active),72.2%,89.1%,97.3%,45.2%,-97.4% (active),-62.8% (active)
O=NN(C(=O)NC1CCC(C(=O)O)CC1)C1CCC(C(=O)O)CC1 (stereo not given),108%,84.1%,100%,104%,98.6%,104%,108%,99.3%,106%,122%
CCOc1ccccc1CN1CCc2nc3cc(C(C)(C)C)[nH]n3c(=O)c2C1,94.8%,105%,94.8%,104%,109%,101%,102%,96.7%,112%,98.3%
COc1ccc(-c2nc(N3CCN(C(=O)C4CCCCC4)CC3)c3c4c(sc3n2)CCCC4)cc1,-49.9% (active),-66.3% (active),69.8%,-78.6% (active),-28.7% (active),36.5%,44.1%,5.28% (active),-24.2% (active),24.7%
COc1ccc(C2Nc3ncnc(N)c3N=C3c4ccccc4C(=O)C32)cc1 (stereo not given),98.2%,71.5%,82.2%,90.9%,78%,95.6%,117%,92.8%,113%,88.5%
